For nine compounds, growth results are on record in PubChem BioAssay (NCI).

The panel holds about 83,000 compounds, 20% with a hit somewhere; the sample as a whole holds those more often.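 Single-dose data. Exposure time 48 hours. Values below 10 considered active.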 Values without a mark were called inactive. Activity calls are given as the source filed them.

Common to all, as to experiment: NCI-60 one-dose screen, 48 h (100 = growth as untreated, 0 = no growth, -100 = all killed)
What all share (conditions): 10 µM

Assay [1] relates to RPMI-8226 leukemia.
The test system of assay [2] is OVCAR-8 ovarian.
In assay [3] the test system is OVCAR-5 ovarian.
For assay [4], the system named is OVCAR-4 ovarian.
The subject of assay [5] is IGROV1 ovarian.
Assay [6] deals with OVCAR-3 ovarian.
Assay [7] relates to HS 578T breast.
The test system of assay [8] is NCI/ADR-RES ovarian.
The subject of assay [9] is T-47D breast.
Assay [10] deals with BT-549 breast.
Assay [11] has as its system MDA-MB-435 melanoma.
For assay [12], the system named is SW-620 colon.
Assay [13] concerns MCF7 breast.
Assay [14] concerns HCT-116 colon.
The test system of assay [15] is HCC-2998 colon.
The subject of assay [16] is KM12 colon.
For assay [17], the system named is SK-OV-3 ovarian.

Take `Fc1ccc(-c2nnc(-c3c(-c4ccc(F)cc4)nc4ccccn34)o2)cc1`: the growth in assay [1] is 85.1%; in [2], 36.7%; in assay [3], 99.9%; in assay [4], 88.8%; in [5], 114%; in assay [6], 90.3%. For the same compound, the growth in assay [7] is 92.4%; in assay [8] it was 67.7%; in assay [9], 62.3%; in [10], 60.2%; in [11], 85.1%; in assay [12] it was 91.1%. For the same compound, the growth was 59.8% in [13], 45.4% in [14], 94.1% in assay [15] and 79.9% in assay [16].
`O=[P@@]1(c2ccccc2)O[C@H](COCc2ccccc2)[C@@H](OCc2ccccc2)[C@H](OCc2ccccc2)[C@H]1O`: the growth in assay [1] is 89.6%; in assay [2] it was 45%; in assay [3], 99.3%; in assay [17], 38.7%; in assay [5], 78.3%; in [6], 59.5%. Moreover, the growth in assay [7] is -10.7% (active); in assay [8], 73.4%; in [9], 72.8%; in assay [10], 56.9%; in assay [11], 95.6%; in [12] it was 104%. Besides, the growth in assay [13] was 51%; in assay [14], 69.8%; in [15], 103%; in assay [16], 98.1%.
On to `Cc1cccc2c1O/C(=C\c1ccc([N+](=O)[O-])o1)C2=O`, for which the growth in [1] was -34.7% (active); in [2], -7.67% (active); in [3], -20.8% (active); in [4], -82.4% (active); in [5], -34.7% (active); in assay [6], -85.7% (active). In addition, the growth in assay [7] was -23.2% (active); in assay [8], 10.5%; in assay [9], -26% (active); in assay [10], -68.5% (active); in [11] it was -53.2% (active); in [12], -68% (active). Moreover, the growth in assay [13] is -39.7% (active); in assay [14] it was -53.2% (active); in [15], -67.4% (active); in [16] it was -34.2% (active).
As to `Clc1ccccc1N=Cc1ccc2c(c1)OCO2`, the growth in assay [1] was 96.2%; in assay [2] it was 103%; in assay [3], 105%; in assay [4] it was 104%; in assay [5], 111%; in [6] it was 116%. For the same compound, the growth in [7] is 117%; in assay [8] it was 106%; in assay [9], 109%; in [10] it was 78.2%; in [11], 99.8%; in assay [12], 114%. Besides, the growth was 90.5% in [13], 103% in assay [14], 103% in assay [15] and 98.8% in assay [16].
Regarding `Nc1nccc(Nc2ccccc2)n1`, the growth in assay [1] was 96.6%; in assay [2] it was 100%; in [3], 95.9%; in [4] it was 108%; in assay [5], 127%; in assay [6] it was 114%. For the same compound, the growth is 107% in assay [7]; 111% in [8]; 112% in [9]; 103% in assay [10]; 107% in [11]; 106% in [12]. In addition, the growth in [13] is 107%; in [14], 109%; in assay [15], 114%; in assay [16], 101%.
For the compound `Cc1ccc(Nc2nnc(-c3cc(-c4ccncc4)n(-c4ccccc4)n3)s2)cc1`, the growth in assay [1] is 38.6%; in assay [2], 63.5%; in assay [3] it was 104%; in assay [17] it was 100%; in assay [5] it was 89.2%; in assay [6], 118%. Besides, the growth in assay [7] was 61.9%; in [8], 59.2%; in [9], 64.5%; in assay [10], 64.8%; in [11] it was 78.3%; in [12], 94%. The growth was 80.3% in assay [13], 51.3% in [14], 57.1% in [15] and 50.8% in [16].
For the compound `CN(C)CCOc1nc2ccccc2c2c1-c1ccc(Cl)cc1C2=O`, the growth in assay [1] is -23.4% (active); in [2], 2.21% (active); in assay [3], 18.3%; in assay [4], -6.28% (active); in assay [5], -27.9% (active); in assay [6] it was -21.4% (active). Also, the growth in assay [7] is -13.3% (active); in [8], -6.87% (active); in assay [9] it was 11.9%; in assay [10], 52.1%; in assay [11] it was -41.6% (active); in assay [12] it was -60.8% (active). The growth in [13] is -38.7% (active); in [14] it was 1.69% (active); in assay [15] it was -53.6% (active); in [16], -45.2% (active).
With `Cc1cc(N(CCCNc2ccnc3cc(Cl)ccc23)Cc2ccc3c(c2)OCO3)nc(N2CCOCC2)n1`, the growth was -29.6% (active) in assay [1]; 31.7% in assay [2]; 77.4% in assay [3]; 23.1% in assay [4]; 10.9% in assay [5]; -6.27% (active) in assay [6]. Moreover, the growth was 34.3% in assay [7]; 46.9% in [8]; 0.442% (active) in assay [9]; 12.3% in [10]; -13.6% (active) in assay [11]; 11.7% in assay [12]. The growth was 31.9% in assay [13], 3.52% (active) in [14], 25.7% in assay [15] and 40.6% in [16].
For the compound `Nc1nc(N=Nc2ccc(O)cc2)cc(=O)[nH]1`, the growth in [1] is 106%; in assay [2], 97.2%; in assay [3] it was 104%; in assay [17], 104%; in [5], 109%; in assay [6] it was 125%. Moreover, the growth was 108% in [7]; 94.6% in assay [8]; 95.7% in assay [9]; 95.5% in assay [10]; 98.3% in [11]; 104% in assay [12]. Also, the growth in assay [13] is 101%; in assay [14], 112%; in assay [15] it was 106%; in assay [16] it was 111%.
